LYPLA2 counter – blocks human lysophospholipase 2, a PME1 counter-screen; inhibition, % at 5.9 µM; AID 2177; O95372; recombinant LYPLA2, FP-Rh probe fluorescence polarization; 320,000 tested, 0.38% active;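 active = inhibition above the screen-wide mean plus 3 SD, limit set per campaign, cut at about 26% in these data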;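 also: 0% = LYPLA2 with DMSO and 100% = wells lacking LYPLA2 enzyme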
PREPL inh – human PREPL enzyme inhibition | Q4J6C6 | recombinant PREPL, fluorescence polarization activity-based probe | inhibition, % at 5.96 µM | 320,000 tested, 0.68% active | AID 2751;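 also: 0% = enzyme with DMSO and 100% = wells lacking enzyme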
Target sequence (Q4J6C6 whole entry, looked up): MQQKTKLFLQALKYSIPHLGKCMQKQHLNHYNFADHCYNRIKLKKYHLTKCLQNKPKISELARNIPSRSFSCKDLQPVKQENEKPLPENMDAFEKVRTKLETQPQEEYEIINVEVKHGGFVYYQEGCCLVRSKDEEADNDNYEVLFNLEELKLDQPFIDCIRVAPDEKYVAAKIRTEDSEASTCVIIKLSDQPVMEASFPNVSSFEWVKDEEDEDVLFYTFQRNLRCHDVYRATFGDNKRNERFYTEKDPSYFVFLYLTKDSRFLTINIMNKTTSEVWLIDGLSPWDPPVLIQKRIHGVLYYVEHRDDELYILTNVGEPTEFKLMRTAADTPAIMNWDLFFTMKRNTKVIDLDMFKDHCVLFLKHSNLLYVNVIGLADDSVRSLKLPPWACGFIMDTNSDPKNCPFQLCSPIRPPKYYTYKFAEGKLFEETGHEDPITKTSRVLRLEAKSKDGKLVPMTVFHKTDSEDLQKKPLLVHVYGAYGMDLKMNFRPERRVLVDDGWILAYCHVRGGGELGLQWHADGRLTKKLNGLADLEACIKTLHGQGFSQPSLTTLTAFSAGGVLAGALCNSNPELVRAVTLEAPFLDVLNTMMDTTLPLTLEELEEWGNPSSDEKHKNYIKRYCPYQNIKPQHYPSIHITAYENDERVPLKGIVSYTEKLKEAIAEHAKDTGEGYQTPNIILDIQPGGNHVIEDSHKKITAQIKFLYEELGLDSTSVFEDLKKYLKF
MEX-5 binding – C. elegans MEX-5 TCR-2 RNA binding activity. 300,000 tested, 0.38% active. Q9XUB2. activity score (negative = inhibition of binding), % at 10 µM. MEX-5/FITC-TCR2 RNA binding, fluorescence polarization; active compounds read low;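 active = inhibition past about -25% in most replicates, and total fluorescence under double the plate's negative control median, limit read from the data; inconclusive = replicates evenly split on the limit, or fluorescence at least double controls; inactive = too little inhibition in most replicates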;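 also: 0% = DMSO and -100% = 5 µM competing unlabeled TCR2 RNA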
PME-1 primary – blocks human protein phosphatase methylesterase 1; Q9Y570; recombinant PME-1, FP-Rh probe fluorescence polarization; inhibition, % at 5.9 µM; 320,000 tested, 0.53% active; AID 2130;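 active = inhibition above the campaign mean of all compounds plus 3 SD, cut at about 26% in these data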;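 also: competitive labeling of PME-1 active site by serine hydrolase directed probe; 0% = PME-1 with DMSO and 100% = wells lacking PME-1 enzyme; inhibitors block probe labeling so polarization falls and inhibition rises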
Fam108B counter – counter-screen for RBBP9 inhibitors: inhibitors of mouse Fam108B; recombinant Fam108B, FP-Rh probe fluorescence polarization; inhibition, % at 9.51 µM; 300,000 tested, 0.33% active;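 active = inhibition above the screen mean inhibition plus 3 SD, computed separately per campaign, cut at about 18% in these data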;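 also: inhibitors lower polarization as less probe binds the enzyme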
LYPLA1 counter – LYPLA1 (human) inhibition in PME1 counter-screen; inhibition, % at 5.9 µM; 320,000 tested, 0.16% active; recombinant LYPLA1, FP-Rh probe fluorescence polarization; O75608;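 active = inhibition above the mean of all tested compounds plus 3 SD, set per campaign, cut at about 14% in these data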;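 also: inhibitors block serine hydrolase probe labeling of LYPLA1 so polarization falls; 0% = enzyme with DMSO and 100% = wells lacking LYPLA1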
PREPL confirm – confirmation of human PREPL enzyme inhibitors. shares compounds with PREPL inh. recombinant PREPL, fluorescence polarization activity probe. inhibition, % at 5.96 µM. 2,000 tested, 67% active;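 also: 0% = protein with DMSO and 100% = wells lacking protein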
Active calls of the source: *; ? = inconclusive; · = not tested or not shown. In the library only some 1.6% were active in any assay of this set; here they are far more common. Rule as the data show it, unless noted: active = inhibition above about 43%; inactive = the rest.

SMILES	LYPLA2 counter	PREPL inh	MEX-5 binding	PME-1 primary	Fam108B counter	LYPLA1 counter	PREPL confirm
C=CCn1c(SCC(=O)Nc2nc3ccccc3s2)nc(O)c(CC)c1=O	3	1	0	9	0	3	·
c1ccc(Cn2nnnc2C(c2ccccc2)N2CCN(c3nc4ccccc4s3)CC2)cc1 (stereo not drawn)	1	27	2	-1	-3	3	·
Cc1cccc(NC(=S)N=Nc2c(O)n(CN3CCOCC3)c3ccccc23)c1C	7	16	1	3	-1	3	·
COc1ccccc1N1CC(C(=O)Nc2nnc(SCC(=O)N3CCCC3)s2)CC1=O (stereo not drawn)	-2	4	0	2	0	2	·
CCc1ccc(OCC(=O)N/N=C2\CC(=O)c3ccccc32)cc1	-1	54*	1	2	2	-5	-2
Nc1cc(N)cc(-c2nc3ccccc3[nH]2)c1	-9	49*	·	32*	17	-9	13
CC(C(=O)Nc1ccc(C(N)=O)cc1)N1C(=O)c2ccccc2S1(=O)=O (stereo not drawn)	1	-11	3	-6	-2	3	·
CCOC(=O)c1sc(NCc2ccco2)c(-c2nc3ccccc3s2)c1N	4	45*	-2	9	7	4	46*
CCCOc1ccccc1-n1sc2c(c1=S)-c1cc(OC)cc3c1N(C(=O)C3=O)C2(C)C	3	52*	0	4	9	-5	57*
C[C@H](CO)N1C[C@H](C)[C@@H](CN(C)Cc2ccncc2)Oc2c(NS(=O)(=O)c3ccc(Cl)cc3)cccc2C1=O	·	48*	·	·	·	·	45*
CC(C)OC(=O)c1cc2c(ccn2C)n1CC(=O)N1CCC(Cc2ccccc2)CC1	7	44*	-2	4	2	-1	38
COC(=O)CN1C(=S)N(c2ccc(OC)cc2)C(=O)/C1=C/c1ccc(OC)cc1	-3	-6	2	0	1	-5	·
CC1=NOC(=O)/C1=C\c1ccc(-c2cccc(Cl)c2)o1	3	18	1	-2	13	-1	·
COc1ccc(C2(C)CC(C)(C)Nc3ccccc32)cc1 (stereo not drawn)	2	-5	1	-2	-2	-2	·
CN1c2ccsc2/C(=N/Nc2ccc(F)cc2)CS1(=O)=O	4	57*	-4	13	3	-1	34
COc1ccc(OC)c(NC(=O)C2CCC(CNc3c(N4CCOCC4)c(=O)c3=O)CC2)c1 (stereo not drawn)	-2	9	-1	-6	1	1	·
Nc1[nH]n(-c2ccccc2)c(=O)c1N=Nc1ccc2c(c1)OCO2	6	45*	0	33*	18	2	47*
CCc1ccc(C(=O)Nc2cccc(-c3nn[nH]n3)c2)s1	3	4	-3	-4	-2	5	·
NC(=O)COC(=O)C1c2ccccc2Oc2ccccc21	1	1	-2	-12	7	-7	·
CNC[C@@H]1Oc2ccc(NC(=O)Nc3cccc4ccccc34)cc2C(=O)N([C@@H](C)CO)C[C@@H]1C	·	50*	·	·	·	·	46*
COc1ccc(/C=N/Nc2nc(=O)[nH]nc2C)cc1[N+](=O)[O-]	4	-19	-1	7	0	-1	·
S=C(NC1CCCCC1)NC1CC2CCC(C1)N2Cc1ccccc1 (stereo not drawn)	0	-9	-1	-1	2	3	·
CCOc1cc(/C=C2\C(=N)N3N=C(N4CCCCC4)SC3=NC2=O)ccc1OC(=O)c1ccco1	0	51*	1	0	3	-4	59*
CCN1CCN(C(=O)c2sc3ncnc(N4CCc5ccccc5C4)c3c2C)CC1	-2	-21	1	6	-1	-3	·
NC(=O)c1ccccc1OCC(=O)NS(=O)(=O)c1ccccc1	-1	-3	0	-5	-2	-3	·
SMILES	LYPLA2 counter	PREPL inh	MEX-5 binding	PME-1 primary	Fam108B counter	LYPLA1 counter	PREPL confirm
Cc1cc(C)n(C2CC(=O)N(c3cccc(Cl)c3)C2=O)n1 (stereo not drawn)	0	-5	-1	-7	2	2	·
CC(C)=C1SC(N2CCN(c3ccc(C)cc3)CC2)=NC1=O	6	50*	-1	-1	1	0	45*
O=[N+]([O-])c1ccc(N=NN(CCO)CCO)cc1	9	9	1	1	4	-3	·
CC(C)NC(=S)N/N=C/c1c[nH]c2ccccc12	6	4	1	3	1	4	·
O=C(O)/C=C\C(=O)Nc1ccc(N2CCN(c3ccc(Cl)cc3)CC2)cc1	6	48*	-3	5	2	6	29
NS(=O)(=O)c1ccc(-c2ccc(C=O)o2)cc1	6	-2	-4	1	-1	0	·
Cc1ccc(N=Cc2sc(O)c3ccccc23)cc1	2	50*	-1	23	14	-6	54*
O=C(COc1ccccc1)Nc1ccc(N2CCN(C(=O)c3ccco3)CC2)cc1	1	42	1	-7	0	-2	·
CC(/C=C/c1ccco1)=N/NC(=O)c1ccc(C)nc1	1	60*	0	-4	4	0	17
COc1cccc(N2CCN(c3ncnc4c3[nH]c3ccc(F)cc34)CC2C)c1 (stereo not drawn)	8	49*	-4	28*	16	0	47*
CCOc1ccc(/C=N/n2c(SC)nnc(C(C)(C)C)c2=O)cc1	9	-2	0	-4	-1	2	·
Cc1ccc(C(=O)c2coc3ccc(O)c(CN4CCN(C)CC4)c23)cc1	7	44*	-2	-1	3	-3	43
COc1ccc(Cn2c(O)c(C=Nc3ccccc3C(=O)O)c3ccccc3c2=O)cc1	-1	15	-1	0	12	3	·
CCC(CO)Oc1cc(NCc2ccc(Cl)cc2)c2ncn(C(C)C)c2c1 (stereo not drawn)	·	48*	·	·	·	·	23
O=C(Cc1ccc(Cl)cc1)Nc1ccc(N2CCN(C(=O)c3ccco3)CC2)c(Cl)c1	-1	54*	2	3	0	-4	47*
CO/N=C(/CN1CCCCC1)c1ccc(Cl)cc1	-1	0	-2	-9	2	1	·
CCC(C)[C@H](NC(=O)NCc1ccccc1Cl)C(=O)OC (stereo partly drawn)	7	12	0	-1	5	3	·
Cc1c(NCc2cc(Cl)cc(Cl)c2O)c(=O)n(-c2ccccc2)n1C	6	50*	-1	4	8	-4	58*
O=C(Nc1cc(Cl)ccc1N1CCCC1)C1=COCCO1	6	45*	·	-2	·	-2	32
O=c1[nH]c2ccc(NCc3ccccc3OCc3ccc(Cl)cc3)cc2[nH]1	7	72*	1	9	4	3	73*
O=C(COc1ccc2ccc(=O)oc2c1)Nc1ccc(N2CCOCC2)cc1	2	11	-3	2	9	0	·
CSc1ccc2c(c1)N(CCC1CCCCN1C)c1ccccc1S2 (stereo not drawn)	3	48*	1	1	7	1	51*

Source: PubChem (several laboratories)
